Each structure is given as a SMILES string. Results filed as inconclusive are left out. Values without a mark were called inactive. The source made the active and inactive calls. Calls come from the whole dose curve; as a rule, active = well fitted cell-killing curve with a large enough effect; inconclusive = small, poorly fitted or top-dose-only effect, or effect the other way; inactive = no such curve, though single readings can be large or run the other way.

Assay [1] is described as follows: Viability qHTS for spleen associated tyrosine kinase inhibitor (SYKi) naive MV4-11 cells (AID 1963823). Note: nearly all actives have a fitted effect of over 40% in size. An outline of the steps:
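qHTS, SYK inhibitor-naive MV4-11; 500 cells/well; 72 hr compound exposure, 37 C; CellTiter-Glo added, 10 min RT; luminescence read.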

Assay [2] can be described thus: Viability qHTS for spleen associated tyrosine kinase inhibitor (SYKi) drug resistant MV4-11 cells (AID 1963824). Note: nearly all actives have a fitted effect of over 35% in size. The essentials: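 SYK-inhibitor-resistant MV4-11 AML cells were seeded at 500 per well onto compound and cultured 72 hours (37 °C, 5% CO2). CellTiter-Glo was then added, and after 10 min at room temperature, luminescence gave viability.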
(In general: Quantitative high-throughput screening tests each substance at several concentrations.)
Potency is the fitted concentration of half-maximal effect.

For the compound `C/C=C(\C)C(=O)OC[C@H]1O[C@@H](O[C@H]2[C@@H](O[C@H]3O[C@H](COC(=O)/C(C)=C/C)[C@@H](O)[C@H](O)[C@H]3O[C@@H]3O[C@H](CO)[C@@H](O)[C@H](OC(=O)/C(C)=C/C)[C@H]3O)O[C@H](COC(=O)/C(C)=C/C)[C@@H](O)[C@@H]2O)[C@H](O)[C@@H](O)[C@@H]1O`, the viability (% of control) in assay [1] was 81.6% [at 9.25 µM]. The viability, % of control in assay [2] is 90.8% [at 9.25 µM].
With `Cc1ccc(C(C)C)c(O[C@@H]2O[C@H](CO)[C@@H](O)[C@H](O)[C@H]2O)c1`, the Potency result in assay [1] and in assay [2] was “inactive” in each case.
On to `C=C(NC(=O)C(=C)NC(=O)c1csc(C2=NC3c4csc(n4)C4NC(=O)c5csc(n5)C(C(C)(O)C(C)O)NC(=O)C5CSC(=N5)/C(=C/C)NC(=O)C(C(C)O)NC(=O)c5csc(n5)C3(CC2)NC(=O)C(C)NC(=O)C(=C)NC(=O)C(C)NC(=O)C(C(C)CC)NC2C=Cc3c(C(C)O)cc(nc3C2O)C(=O)OC4C)n1)C(N)=O` (configuration not stated), for which the Potency in assay [1] is 1.3 µM (active); in assay [2], 0.58 µM (active).
The like results for `O=C(OC[C@H]1O[C@H](O[C@H]2CO[C@H](CO)[C@@H](O)[C@@H]2O)[C@H](O)[C@@H](O)[C@H]1O)c1ccccc1` were, in that order, “inactive” and “inactive”.
Consider `CC1(C)CC[C@]2(C(=O)O[C@@H]3O[C@H](CO)[C@@H](O)[C@H](O)[C@H]3O)CC[C@]3(C)C(=CCC4[C@@]5(C)C[C@H](O)[C@H](O[C@@H]6O[C@H](C(=O)O)[C@@H](O)[C@H](O)[C@H]6O)[C@@](C)(CO)C5CC[C@]43C)C2C1` (some centres not stated), for which the viability (% of control) in assay [1] is 24.2% [at 9.25 µM]. In addition, in assay [2], the viability, % of control is 20.7% [at 9.25 µM].
Taken in the same sequence, the figures for `CC1(C)CC[C@]2(C(=O)O[C@@H]3O[C@H](CO)[C@@H](O)[C@H](O)[C@H]3O)CC[C@]3(C)C(=CCC4[C@@]5(C)CC[C@H](O[C@H]6O[C@H](CO)[C@@H](O)[C@H](O[C@@H]7O[C@H](CO)[C@@H](O)[C@H](O)[C@H]7O)[C@H]6O)C(C)(C)C5CC[C@]43C)[C@@H]2C1` (some centres not stated) were 84% [at 9.25 µM] and 95.6% [at 9.25 µM].
Regarding `CC1=C2C[C@H]3O[C@@]3(C)CCC3O[C@@]3(C)C[C@@]2(O)OC1=O` (some centres not stated), the Potency entry in assay [1] and in assay [2] was “inactive” in each case.
`O=C(/C=C/c1ccc(O)cc1)O[C@H]1[C@@H]2C=CO[C@@H](O[C@@H]3O[C@H](CO)[C@@H](O)[C@H](O)[C@H]3O)[C@@H]2[C@@]2(CO)O[C@@H]12`: the Potency result in assay [1] and in assay [2] was “inactive” in each case.
On to `CC1CCC2C(C)(C)CC(C)(CO)C2(O)C1C(=O)O` (configuration not stated), for which the Potency entry in assay [1] and in assay [2] was “inactive” in each case.
Turning to `CC(C)C(NC(=O)c1ccc(O)cc1)C(=O)N1CCCC1C(=O)Nc1c(O)cccc1C(=O)O` (configuration not stated), the Potency entry in assay [1] and in assay [2] was “inactive” each time.
Take `CC1(CCOC2OC(CO)C(O)C(O)C2O)CCC23OC2(C1)C(O)CC1C(C)(C(=O)O)CCCC13C` (configuration not stated): the Potency result in assay [1] and in assay [2] was “inactive” each time.
On to `CC1=CC(=O)CC(C)(CO[C@@H]2O[C@H](CO)[C@@H](O)[C@H](O)[C@H]2O)C1(O)/C=C/C(C)=C/C(=O)O` (some centres not stated), for which the Potency entry in assay [1] and in assay [2] was “inactive” throughout.
Regarding `CN(C)C/C=C/C(=O)Nc1cc2c(Nc3ccc(F)c(Cl)c3)ncnc2cc1OC1CCOC1` (configuration not stated), the Potency in assay [1] was 1.16 µM (active); in assay [2] it was 1.3 µM (active).
For `CC1(CO)CC(O)C2(C)CCC3(C)C(=CCC4C5(C=O)CCC(OC6OC(C(=O)O)C(O)C(O)C6OC6OC(C(=O)O)C(O)C(O)C6O)C(C)(C)C5CCC43C)C2C1` (configuration not stated), in assay [1], the viability (% of control) was 87.7% [at 9.25 µM]. Moreover, in assay [2], the viability, % of control was 98.3% [at 9.25 µM].
On to `CC1CCC2(NC1)OC1C(=O)C3C4CCC5CC(O[C@@H]6O[C@H](CO)[C@@H](O)[C@H](O)[C@H]6O[C@@H]6O[C@@H](C)[C@H](O)[C@@H](O)[C@H]6O)CCC5(C)C4CCC3(C)C1C2C` (some centres not stated), for which the Potency result in assay [1] and in assay [2] was “inactive” each time.
`C[C@H]1CC(=O)Nc2cccc(-c3cnn(C(C)(C)C)c3)c2N1`: the Potency result in assay [1] and in assay [2] was “inactive” throughout.
Consider `CCOC(=O)C(CCc1ccccc1)NC(C)C(=O)N1C(=O)N(C)CC1C(=O)O` (configuration not stated), for which the Potency result in assay [1] and in assay [2] was “inactive” in each case.
Regarding `CCC1=C(C)C(=O)C(C)CC12C(=O)CCC2C(=O)O` (configuration not stated), the Potency entry in assay [1] and in assay [2] was “inactive” each time.
Regarding `CCOC(=O)[C@H](CCc1ccccc1)CC1(C(=O)N[C@H]2CCc3ccccc3N(CC(=O)O)C2=O)CCCC1`, the Potency in assay [1] and in assay [2] was 14.6 µM (active) each time.
`Cc1ncc(Cl)cc1NCc1ccc(C(=O)NC(CC2CCCC2)C(=O)NC2CC2)s1` (configuration not stated): the Potency in assay [1] is 20.6 µM (active); in assay [2], 18.6 µM (active).
Turning to `Cc1cc(C(=O)Nc2nc3cccc(Cl)c3n2C2CCCCN(C(=O)/C=C/CN(C)C)C2)ccn1` (configuration not stated), the Potency in assay [1] was 5.17 µM (active); in assay [2] it was 8.2 µM (active).
Taken in the same sequence, the figures for `O=C(O)Cc1nn(Cc2nc3cc(C(F)(F)F)ccc3s2)c(=O)c2nccnc12` were “inactive” and “inactive”.
`C=CC1(C)C=C2C(=O)CC3C(C)(C)CCCC3(C(=O)O)C2(O)CC1` (configuration not stated): the Potency entry in assay [1] and in assay [2] was “inactive” each time.
On to `C/C(=C/CO)CC[C@H]1[C@]2(C)C[C@H](O)CC(C)(C)[C@H]2CC[C@]1(C)O`, for which the Potency entry in assay [1] and in assay [2] was “inactive” throughout.
As to `CC[C@H]1OC(=O)[C@H](C)C(=O)[C@H](C)[C@@H](OC2O[C@H](C)C[C@H](N(C)C)[C@H]2O)[C@@H](C)C[C@@H](C)C(=O)/C=C/[C@]1(C)O` (some centres not stated), the Potency entry in assay [1] and in assay [2] was “inactive” in each case.
For `CC(=C\C(C)O)/C=C(\C)C(=O)CC1CC(CC(N)=O)CC(=O)O1` (configuration not stated), the Potency result in assay [1] and in assay [2] was “inactive” throughout.
